# Results: PubChem BioAssay (NCI)
# About 83,000 compounds went through this panel and 20% of them were active in at least one assay; those are over-represented in the sample as a whole.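 Single-concentration screen, 48 h exposure, 96-well plates. Endpoint: percent growth. Below 10 = active.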 A number with no mark means an inactive call. Active and inactive are the calls of the source.
# Legend:
# Assay in all cases: NCI-60 one-dose screen, 48 h (100 = growth as untreated, 0 = no growth, -100 = all killed)
# Conditions in all cases: 10 µM unless noted
# DU-145 prostate = system: DU-145 prostate
# MALME-3M melanoma = system: MALME-3M melanoma
# MDA-MB-231 breast = system: MDA-MB-231 breast
# RXF 393 renal = system: RXF 393 renal
# SF-268 CNS = system: SF-268 CNS
# SF-295 CNS = system: SF-295 CNS
# SF-539 CNS = system: SF-539 CNS
# UACC-257 melanoma = system: UACC-257 melanoma
# M14 melanoma = system: M14 melanoma
Compound,growth (DU-145 prostate),growth (MALME-3M melanoma),growth (MDA-MB-231 breast),growth (RXF 393 renal),growth (SF-268 CNS) [%],growth (SF-295 CNS),growth (SF-539 CNS),growth (UACC-257 melanoma),growth (M14 melanoma)
CC(C)c1ccc(Nc2ccc3c(OCCCN4CCN(C)CC4)cccc3n2)cc1,76.1%,39.2%,51.8%,48.9%,71.8,38.8%,73.5%,71.9%,-67.6% (active)
O=[N+]([O-])c1ccc(N=Nc2cc(S(=O)(=O)O)c3cccc(S(=O)(=O)O)c3c2O)cc1,132%,84.5%,112%,121%,115,125%,104%,113%,97.6%
Cc1cc2c(c(C)c1Cl)C(=O)/C(=C/c1ccc(O)c(O)c1)O2,109%,111%,91.3%,113%,108,103%,100%,97.7%,95.2%
COc1cc(/C=C\c2cc(/C=C\c3ccc(O)c(OC)c3)n(C(=O)COc3ccccc3)n2)ccc1O,9.09% (active),7.21% (active),11.3%,-44.5% (active),12,15.5%,-10.3% (active),30.5%,6.75% (active)
CCCN1[C@@H]2CC[C@H]1/C(=C\c1ccc(OC)c(OC)c1)C(=O)/C2=C/c1ccc(OC)c(OC)c1,59.7%,83.9%,56.3%,58.3%,59.2,30.9%,59.4%,42.1%,43.1%
COc1cc(/C=C/C(=O)c2nc3cc(F)ccc3nc2C)cc(OC)c1OC,22.9%,65.3%,85%,54.5%,89.2,347%,97.5%,74.1%,73.1%
O=C1c2cccc3c(-c4ccc5c(c4)ncn5C4CCCCC4)ccc(c23)C(=O)N1c1nc2ccccc2s1,105%,93%,74%,105%,94.1,90.4%,95.7%,101%,93.8%
OC(c1ccc(F)c(C(F)(F)F)c1)c1cnccc1NC1CCCCC1 (stereo not given),90.2%,71.8%,55.2%,68.6%,79.6,74.1%,85.4%,87.4%,77.8%
OCc1cnccc1NCCCOc1ccccc1,104%,104%,88.6%,104%,101,104%,102%,100%,109%
COc1ccc(C(=O)c2nc3ccccc3n2CC(=O)c2ccc(F)cc2)cc1,104%,68.6%,83%,89.1%,100,190%,101%,86%,82.8%
O=C(Cn1c(C(=O)c2ccccc2)nc2ccccc21)c1ccc(F)cc1,96.6%,57.2%,46.7%,45.5%,73.3,62.9%,78.8%,75.2%,44%
C[C@H](c1nc2ccc(N)cc2[nH]1)[C@H]1CC[C@H]2[C@@H]3CCC4=CC(=O)CC[C@]4(C)[C@H]3CC[C@]12C,88.8%,101%,91.5%,44.6%,82.2,57.1%,53.8%,96.4%,89.5%
O=C1c2c(c3c4cccc(F)c4[nH]c3c3ccc4ccccc4c23)C(=O)N1O,55.1%,76.8%,70.8%,46.9%,32.5,47.9%,40.4%,67.5%,38.3%
CCCCC/C=C/C(C)=C/C1CC(C)C/C=C/CCC(O)C(OC(N)=O)CCC(C)CC(O)C(C)C(=O)O1 (stereo not given),79.5%,101%,,110%,104,59.2%,106%,88.1%,72.9%
O=Cc1ccc(-c2cn3ccnc3c(-c3ccc4ncn(Cc5ccccc5)c4c3)n2)cc1,75.7%,113%,40.8%,75%,72.9,76.9%,68.5%,122%,77%
C[C@H]1[C@H]2[C@H]3CC[C@@H]4[C@@]5(C)CC[C@H](O)C(C)(C)[C@@H]5CC[C@@]4(C)[C@]3(C)CC[C@]23CO[C@]1(C)[C@@H](C(=O)/C=C\c1ccco1)C3,102%,-11.3% (active),82.9%,110%,96.3,110%,99.7%,-8.91% (active),34.4%
CC(C)=CCC[C@](C)(O)[C@H]1CC[C@]2(C)[C@@H]1CC[C@@H]1[C@@]3(C)C/C(=C/c4ccccc4)C(=O)C(C)(C)[C@@H]3CC[C@]12C,85.3%,78.6%,85.5%,95.3%,94.7,109%,90.4%,104%,96.5%
COc1ccc(Cc2cnc(NC(=O)c3ccc4c(c3)OCCO4)s2)cc1,14.9%,55.4%,37.1%,19.5%,34.8,10.5%,-1.94% (active),46.4%,15.6%
COC(=O)C(CC=O)C(=O)C(=O)Nc1cccc(C(F)(F)F)c1 (stereo not given),110%,113%,90.2%,103%,95,110%,99.9%,66.5%,106%
O=C1NN(C(=O)c2ccccc2)C(c2ccc(Cl)c(Cl)c2)=C/C1=C\c1ccc([N+](=O)[O-])cc1,108%,88.3%,80.4%,74.3%,74.8,88.5%,90.5%,96.5%,41.8%
COc1cc2cc(Oc3cccc(NC(=O)Nc4cc(C(F)(F)F)cc(C(F)(F)F)c4)c3)c(C)nc2cc1OC,19.5%,-3.13% (active),-36.1% (active),-24.5% (active),15.3,-59.2% (active),-40.9% (active),-4.68% (active),9.04% (active)
Oc1ccc(C2c3ccccc3Oc3ccccc32)c2cccnc12,31.2%,10.2%,30.2%,5.91% (active),20.2,13%,10.4%,3.42% (active),-24.5% (active)
Cc1ccc(-n2nc3c(c(C#N)c2=O)CC(c2ccccc2[N+](=O)[O-])C([N+](=O)[O-])=C3O)cc1 (stereo not given),79.8%,79.5%,70.7%,81.9%,85.7,105%,96.9%,93.8%,92.1%
C=C1C(=O)O[C@H]2[C@H]1CC/C(CNS(=O)(=O)c1cccc3ccccc13)=C\CC[C@@]1(C)O[C@@H]21,25.5%,-18.4% (active),43.6%,-14.9% (active),58,82.2%,49.2%,70.4%,31.7%
